According to publication PMC10668032, “Altered binding affinity of SIX1-Q177R correlates with enhanced WNT5A and WNT pathway effector expression in Wilms tumor”:
In all, about 33,000 sequences were measured (“e-score”: median about -0.053, highest 2% from about 0.38 on). This is one part of a sample in which the highest values are shown more often than they occur.

What follows are sequences tested against T1, SIX1 homeodomain (reference allele) (human, UniProt Q15475 108-198) (assay: universal protein binding microarray; Universal all-10-mer PBM (8x60K, AMADID 030236), 300 nM GST-tagged protein, Alexa Fluor 488 anti-GST; buffer, salt, pH and temperature not stated (as in Berger); high values mean tight binding). Settings: protein: ivt; tags: N-terminal GST; dsDNA, one strand shown.
T1 sequence: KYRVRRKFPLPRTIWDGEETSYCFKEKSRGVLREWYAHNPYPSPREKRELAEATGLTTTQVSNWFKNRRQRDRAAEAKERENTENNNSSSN
Method in brief: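 Homeodomains carrying a GST tag were produced by in vitro transcription/translation, then quantified by anti-GST western blot against a recombinant GST standard curve. Duplicate applications at 300 nM final concentration were made to universal 'all 10-mer' protein binding microarrays in 8×60K format. The Universal PBM Analysis Suite was used to express binding as 8-mer E-scores.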

Sequence | binding signal
TATATACA | 0.284 ± 0.0122 E-score
GAGACACC | 0.306 ± 0.032 E-score
CGGATTAA | 0.351 ± 0.0739 E-score
AATATTAA | 0.187 ± 0.0103 E-score
GGATATAA | 0.352 ± 0.0244 E-score
GGATAAAA | 0.166 ± 0.106 E-score
AGTGAGAT | 0.306 ± 0.0146 E-score
ATAGCTTA | 0.214 ± 0.0605 E-score
ATCCTGAC | 0.228 ± 0.00948 E-score
GGGCGATA | 0.347 ± 0.0047 E-score
AATCCGGC | 0.228 ± 0.0229 E-score
CTATCCAC | 0.219 ± 0.0193 E-score
CGGTATCC | 0.451 ± 0.0218 E-score
CCATCCGA | 0.218 ± 0.0511 E-score
GATCCCGC | 0.375 ± 0.0422 E-score
ACATGAGA | 0.183 ± 0.0219 E-score
ATACTAGG | 0.275 ± 0.02 E-score
AGATACGA | 0.279 ± 0.0423 E-score
AGAGATCG | 0.25548 ± 0.000134 E-score
CCCTTGGA | 0.213 ± 0.00655 E-score
GTATAGAC | 0.276 ± 0.00412 E-score
ATAACACC | 0.301 ± 0.039 E-score

Sequence | binding signal
ATACTCGC | 0.34 ± 0.069 E-score
ATATCCAT | 0.389 ± 0.0181 E-score
AGGGATTG | 0.203 ± 0.0478 E-score
ATAGACAC | 0.285 ± 0.0262 E-score
GATCACAC | 0.351 ± 0.0284 E-score
GTCTCGTA | 0.172 ± 0.0154 E-score
ATCATCTC | 0.371 ± 0.00868 E-score
CGTTGATC | 0.152 ± 0.0357 E-score
CAGGGATC | 0.42 ± 0.0412 E-score
GATCCCAC | 0.379 ± 0.0379 E-score
ATCACCGG | 0.291 ± 0.0263 E-score
ATGTAATA | 0.208 ± 0.032 E-score
ATCATGAC | 0.197 ± 0.0404 E-score
ATGATCCG | 0.452 ± 0.00636 E-score
AATGATCG | 0.152 ± 0.117 E-score
GCGATACC | 0.4835 ± 0.00434 E-score
AGAATATC | 0.283 ± 0.121 E-score
GAGATCGC | 0.27 ± 0.0213 E-score
TATGCGGA | 0.284 ± 0.018 E-score
ACCCGGAG | 0.194 ± 0.0529 E-score
AGATCAAG | 0.232 ± 0.0888 E-score
GTGGATAA | 0.2486 ± 0.00124 E-score

Sequence | binding signal
CTGGTGTA | 0.313 ± 0.0189 E-score
AATAATAC | 0.345 ± 0.0992 E-score
AGAGTGTA | 0.223 ± 0.0204 E-score
GATACTGA | 0.42285 ± 0.000276 E-score
ATTTATAC | 0.22 ± 0.116 E-score
AATCCCAC | 0.158 ± 0.00675 E-score
GATCATCA | 0.34 ± 0.00658 E-score
TATCTGCA | 0.284 ± 0.0307 E-score
ATCTCAGG | 0.164 ± 0.0156 E-score
CCCGGGTA | 0.228 ± 0.0421 E-score
CAGCTATC | 0.25 ± 0.0918 E-score
ACGGTATG | 0.157 ± 0.0316 E-score
GCTAGATA | 0.255 ± 0.0399 E-score
TCTATACA | 0.243 ± 0.0131 E-score
ACACCCCT | 0.327 ± 0.0413 E-score
CGATCGCC | 0.257 ± 0.026 E-score
GCAATATA | 0.16 ± 0.0581 E-score
CCCCTATA | 0.198 ± 0.0352 E-score
ACTACTCG | 0.163 ± 0.00508 E-score
CGATACAC | 0.418 ± 0.0108 E-score
GACACCCC | 0.436 ± 0.0137 E-score
AAGGATCG | 0.349 ± 0.00351 E-score

Sequence | binding signal
GATCAAGC | 0.312 ± 0.00728 E-score
AAGGGATC | 0.377 ± 0.0133 E-score
GCTTAATA | 0.169 ± 0.0471 E-score
ATATACTG | 0.299 ± 0.0355 E-score
ACACGGGT | 0.23 ± 0.0432 E-score
AGCTGGAT | 0.248 ± 0.0399 E-score
GACAGATC | 0.286 ± 0.0143 E-score
CATCCGAC | 0.209 ± 0.0838 E-score
CCGGTATC | 0.465 ± 0.014 E-score
GTATATGA | 0.225 ± 0.0139 E-score
ACCCGACA | 0.239 ± 0.0574 E-score
TGTATCAA | 0.41 ± 0.0207 E-score
ACGTATAA | 0.268 ± 0.0722 E-score
CCTGATCC | 0.387 ± 0.0469 E-score
ATCAAAAA | 0.153 ± 0.0897 E-score
AGCAATAC | 0.298 ± 0.00343 E-score
CTCGATAC | 0.41 ± 0.0184 E-score
CAATACGG | 0.178 ± 0.00369 E-score
ATGAGCTC | 0.166 ± 0.0357 E-score
ATCGATAC | 0.446 ± 0.0107 E-score
GAGGGGTA | 0.257 ± 0.0214 E-score
GACGGATA | 0.35 ± 0.0364 E-score

Sequence | binding signal
AATGATAG | 0.309 ± 0.0717 E-score
ACATATTA | 0.161 ± 0.0413 E-score
ATACCCAA | 0.401 ± 0.0166 E-score
CGGATTAC | 0.299 ± 0.00435 E-score
AAGATATA | 0.28 ± 0.0929 E-score
ATACGATA | 0.419 ± 0.0297 E-score
ACATTATC | 0.165 ± 0.0505 E-score
AGTATACA | 0.294 ± 0.0103 E-score
AGGGGGTG | 0.186 ± 0.0209 E-score
CTCGTATA | 0.161 ± 0.055 E-score
ACCGGATA | 0.364 ± 0.00187 E-score
GGGAGATA | 0.3342 ± 0.000849 E-score
TATCAGAA | 0.354 ± 0.0409 E-score
AGGGTATA | 0.407 ± 0.0114 E-score
CGCGATCC | 0.391 ± 0.0245 E-score
ATACCTCA | 0.352 ± 0.0542 E-score
ATCGTAGG | 0.16 ± 0.0377 E-score
ACGTATCT | 0.339 ± 0.0607 E-score
GACCCGGC | 0.183 ± 0.012 E-score
GGTGTAAA | 0.198 ± 0.028 E-score
ATCCGGGG | 0.418 ± 0.0155 E-score
ATACCTGA | 0.3668 ± 0.00206 E-score
